# Target: AT4G31550 (Arabidopsis thaliana, UniProt Q9SV15 228-325)
# Experiment: DPI-ELISA; DPI-ELISA, streptavidin 384-well plate, 1-2 pmol biotinylated dsDNA per well, crude native E. coli extract, anti-His detection; buffer as in Brand et al. [46],; high values mean tight binding
# Details: tags: C-terminal His (pET-DEST42); label: 5' biotin on forward strand; dsDNA, one strand shown
# AT4G31550, sequence (Q9SV15 228-325): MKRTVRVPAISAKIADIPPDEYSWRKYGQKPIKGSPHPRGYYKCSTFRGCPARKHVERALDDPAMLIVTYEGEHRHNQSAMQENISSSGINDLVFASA
row,Sequence,binding signal [absorbance]
1,AAAAAATTTGCTCTTTTGGTTTTCACAAAA,0.64 ± 0.0707
2,AAAAAATTCCCAGCGTATCCGACCCGAAAA,0.535 ± 0.0778
3,AAAAAATATGTAGCTGCCGTTACGCTAAAA,0.54 ± 0.212
4,AAAAAAGTGTTAGATTGTAGTTGATAAAA,0.675 ± 0.106
5,AAAAAAGTATAACGTGTTGTTGACCGAAAA,3.455 ± 0.0212
6,AAAAAACCCCAGATTTCCAGCAGTTCAAAA,0.945 ± 0.629
7,AAAAAATTTCTATTTCATCTTTGCCCAAAA,0.72 ± 0.156
8,AAAAAAGCGCGCCCGCACTGTTAATAAAAA,0.635 ± 0.106
9,AAAAAATTCGTATCTGTACCCTATGCAAAA,0.79 ± 0.283
10,AAAAAATCCCCCCGTTTCACTCTTGCAAAA,0.66 ± 0.141
11,AAAAAATGTGGTTACGGCCTCGATGAAAAA,0.565 ± 0.106
12,AAAAAAACAGCTCGGTGCCACTGTGGAAAA,0.61 ± 0.0424
13,AAAAAAGTGCGTTCACGCTTGTATCTAAAA,0.69 ± 0.17
14,AAAAAAGGGTATACTCGCAGCCCCTAAAAA,0.51 ± 0.0849

# Reference: publication PMC3795721, “Screening for Protein-DNA Interactions by Automatable DNA-Protein Interaction ELISA”
